{
  "source": "PubChem BioAssay (EPA / NIEHS)",
  "note": "Records with an inconclusive call do not appear. Activity calls are given as the source filed them. Rule for the calls: active = hit-call score of the fitted dose curve at least 0.9, where 1 is the maximum; inconclusive = response in the unintended direction; inactive = score below 0.9.",
  "data": [
    {"assay": "CLD_ACTIN_24hr: CellzDirect (CLD) Gene Expression Assay for Baseline Control (Actin) at 24 hours (AID 2283670)", "experimental": "CLD_24hr is a cell-based, multiplexed-readout assay that uses hepatocyte, a human liver primary cell, with measurements taken at 24 hours after chemical dosing in a 96-well plate.CLD_ACTIN_24hr is one of 16 assay component(s) measured or calculated from the CLD_24hr assay. It is designed to make measurements of mRNA induction, a form of inducible reporter, as detected with chemiluminescence signals by Quantitative Nuclease Protection Assay (qNPA) technology.Data from the assay component CLD_ACTIN_24hr was analyzed at the endpoint, CLD_ACTIN_24hr, in the positive analysis fitting direction relative to DMSO as the negative control and baseline of activity. Using a type of inducible reporter, gain-of-signal activity can be used to understand changes in the reporter gene as they relate to the gene ACTA1. Furthermore, this assay endpoint can be referred to as a secondary readout, because this assay has produced multiple assay endpoints where this one serves a background control function. To generalize the intended target to other relatable targets, this assay endpoint is annotated to the background measurement intended target family, where subfamily is baseline control.\nHuman hepatocyte cultures were treated daily for two consecutive days with fresh dosing solutions containing appropriate concentrations of the 320 ToxCast chemicals (chemical identities were blinded to CellzDirect and other ToxCast collaborators), vehicle control (0.2% DMSO), and positive control inducers as summarized in Table 1. Due to the large number of treatment groups and chemicals examined, the ToxCast chemicals were divided into two groups (spanning two independent cultures of hepatocytes from separate donor preparations (Hu778: ToxCast plates 1 and 2; Hu776: ToxCast plates 3 and 4). Each preparation of human hepatocyte cultures was treated with respective vehicle control, medium only control, set of six positive controls/reference chemicals for the five hepatic receptor pathways, and a subset of eight of the ToxCast chemicals (indoxacarb, pyrithiobac-sodium, norflurazon, cyhalofop-butyl, methomyl, thiram, acetochlor, and propiconazole). These replicate data, coupled with internal replicates designed within the blinded ToxCast chemical library, provided additional data to evaluate interindividual differences between hepatocyte preparations and their potential impact on chemical profiles.Cell morphology and integrity were evaluated using phase-contrast microscopy as an indicator of hepatocyte cell health (Tyson & Green, 1987). Cultures for each treatment group (i.e., media, vehicle [0.2% DMSO], positive control inducers [multiple concentrations], and the ToxCast chemicals [multiple concentrations]) were observed and cell morphology was assessed relative to vehicle control cultures at each harvest time point (0, 6, 24, or 48 h). […] Images were evaluated at the conclusion of the study to assess changes in cell integrity and account for the effects of chemical exposure on uncharacteristic changes in concentration-dependent gene expression profiles. The results from these determinations of apparent cytotoxicity were annotated (yes/no) alongside the corresponding qNPA data for reference.At the conclusion of each treatment period, hepatocyte cultures (96-well) were washed with 1 volume of HBSS, lysed by addition of 25 ul ArrayPlate lysis buffer (HTG, Tucson, AZ), and 70 ul/well of Denaturation Oil, denatured by incubation at 95C for 10 min, and frozen at approximately -70C until analysis by nuclease protection assay (qNPA) (Roberts et al., 2007). For qNPA analysis, cell lysates were thawed at 50C for approximately 30 min, qNPA probes were added, and samples were incubated at 95C for 10 min to begin the detection process by denaturing the target RNA, dissociating the duplexes and secondary structure hybridization. At the conclusion of the hybridization period, S1 nuclease reagent was added to each sample to digest all nonprotected nucleotides at 50C for 60-90 min. […]", "values": [
      {"molecule": "CCCCNC(=O)n1c(NC(=O)OC)nc2ccccc21", "outcome": "inactive"},
      {"molecule": "N#Cc1cc(Br)c(O)c(Br)c1", "outcome": "inactive"},
      {"molecule": "N#Cc1nn(-c2c(Cl)cc(C(F)(F)F)cc2Cl)c(N)c1S(=O)C(F)(F)F", "note": "(stereo unspecified)", "outcome": "inactive"},
      {"molecule": "CCc1nn(C)c(C(=O)NCc2ccc(C(C)(C)C)cc2)c1Cl", "outcome": "inactive"},
      {"molecule": "Oc1ccccc1-c1ccccc1", "outcome": "inactive"},
      {"molecule": "COC(=O)c1ccccc1C(=O)OC", "outcome": "inactive"},
      {"molecule": "N#CC(CCc1ccc(Cl)cc1)(Cn1cncn1)c1ccccc1", "note": "(stereo unspecified)", "outcome": "inactive"},
      {"molecule": "CS/C(C)=N/OC(=O)N(C)SN(C)C(=O)O/N=C(\\C)SC", "outcome": "inactive"},
      {"molecule": "CC(Oc1ccc(Cl)cc1Cl)C(=O)O", "note": "(stereo unspecified)", "outcome": "inactive"},
      {"molecule": "CCCCNC(=O)OCC#CI", "outcome": "inactive"},
      {"molecule": "CCNc1nc(Cl)nc(NCC)n1", "outcome": "inactive"},
      {"molecule": "C=CCC1=C(C)C(OC(=O)C2C(C=C(C)C)C2(C)C)CC1=O", "note": "(stereo unspecified)", "outcome": "inactive"},
      {"molecule": "COc1cnc(OC)n2nc(NS(=O)(=O)c3c(OCC(F)F)cccc3C(F)(F)F)nc12", "outcome": "inactive"},
      {"molecule": "COC(=O)C(C)Oc1ccc(Oc2ccc(Cl)cc2Cl)cc1", "note": "(stereo unspecified)", "outcome": "inactive"},
      {"molecule": "COC(=O)C=C(C)OP(=O)(OC)OC", "outcome": "inactive"},
      {"molecule": "COC(=O)N(OC)c1ccccc1COc1ccn(-c2ccc(Cl)cc2)n1", "outcome": "inactive"},
      {"molecule": "COc1nc(NC(C)C)nc(NC(C)C)n1", "outcome": "inactive"},
      {"molecule": "CCCCC(CC)COC(=O)c1ccccc1C(=O)OCC(CC)CCCC", "note": "(stereo unspecified)", "outcome": "inactive"},
      {"molecule": "OC(c1ccc(Cl)cc1)(c1cncnc1)c1ccccc1Cl", "note": "(stereo unspecified)", "outcome": "inactive"},
      {"molecule": "COc1nc(C)nc(NC(=O)NS(=O)(=O)c2ccccc2Cl)n1", "outcome": "inactive"},
      {"molecule": "Cc1c(F)c(F)c(COC(=O)C2C(/C=C(\\Cl)C(F)(F)F)C2(C)C)c(F)c1F", "note": "(stereo unspecified)", "outcome": "inactive"},
      {"molecule": "CNC(=O)ON=CC(C)(C)SC", "outcome": "inactive"},
      {"molecule": "CN(C)C(=S)SSC(=S)N(C)C", "outcome": "inactive"},
      {"molecule": "CNC(=S)S", "outcome": "inactive"},
      {"molecule": "CC(C)C1(C)N=C(c2nc3ccccc3cc2C(=O)O)NC1=O", "note": "(stereo unspecified)", "outcome": "inactive"},
      {"molecule": "C=CC1(C)OC(=O)N(c2cc(Cl)cc(Cl)c2)C1=O", "note": "(stereo unspecified)", "outcome": "inactive"},
      {"molecule": "CCCC1COC(Cn2cncn2)(c2ccc(Cl)cc2Cl)O1", "note": "(stereo unspecified)", "outcome": "inactive"},
      {"molecule": "CCCCOC(=O)c1ccccc1C(=O)OCCCC", "outcome": "inactive"},
      {"molecule": "Cc1ccc(-c2c(Cl)nc(C#N)n2S(=O)(=O)N(C)C)cc1", "outcome": "inactive"},
      {"molecule": "CC(C)(C)c1ccc(CSc2cnn(C(C)(C)C)c(=O)c2Cl)cc1", "outcome": "inactive"},
      {"molecule": "CCNc1nc(Cl)nc(NC(C)C)n1", "outcome": "inactive"}
    ]}
  ]
}
